Compound activity as filed in PubChem.
Rows were chosen to be rich in hits. Some 0.92% of all compounds tested hit in one or more screens of this group.
RE007 growth inh = less growth of the S. pombe RE007 Vpr strain; AID 651644; S. pombe RE007 Vpr strain, BacTiter-Glo ATP luminescence, 24 h; 360,000 tested, 0.21% active; Potency, µM (titrated, usually from 92.2 µM), hits mostly inhibitors; active = well fitted falling curve with a large enough effect; inconclusive = small, poorly fitted or top-dose-only effect; inactive = no such curve, though single readings can be large or run the other way; also: nearly all actives have a fitted effect of over 50% in size
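Fission yeast strain RE007, carrying one chromosomally integrated HIV-1 vpr copy, was seeded at OD 0.01 in PMG+AL medium with 23 nL pinned compound. After 24 h at 30 °C and 99% humidity, viability was read by BacTiter-Glo luminescence.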
Tb PYK inh = T. brucei pyruvate kinase inhibition. TbPYK enzyme, Kinase-Glo Plus ATP luminescence, 45 min. Potency, µM (doses to about 76.8 µM), actives largely listed as inhibitors. 410,000 tested, 0.12% active; also: nearly all actives have a fitted effect of over 50% in size
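Enzyme and substrate buffer are dispensed first and compound is pin-transferred. ADP at 130 uM final then starts the reaction, which runs 45 min at room temperature. Detection reagent is added for 10 min before luminescence is imaged.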
AMA1 RON2 block = disrupts binding of P. falciparum AMA1 to RON2; AID 720542; Potency, µM (series often up to 58.2 µM), actives largely listed as inhibitors; 360,000 tested, 0.2% active; AlphaScreen AMA1-biotinylated RON2 peptide binding; also: nearly all actives have a fitted effect of over 45% in size
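AMA1 (3D7) with his tag at 25 nM final met compounds first, then biotinylated RON2 peptide at 25 nM; detection used donor plus acceptor beads, 10 µg/mL apiece, read by AlphaScreen after 30 min at room temperature.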
NS1 function inh = influenza NS1 inhibition; Potency, µM (highest dose often 46.1 µM); 270,000 tested, 0.4% active; AID 2326; calls by dose curve; also: actives are rising curves; nearly all actives have a fitted effect of over 50% in size
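Read-out: OD600 growth recovery of NS1-expressing budding yeast. Cells grown overnight at 30C in -URA glucose medium, washed, resuspended and diluted 1:100 in 2% galactose assay medium, pH 6.0. Same strain lacking NS1 served as positive control.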
LmPK inhibitor = inhibitors of Leishmania mexicana pyruvate kinase. Q27686. purified LmPK, Kinase-Glo ATP luminescence, 1 h. Potency, µM (doses to about 57.5 µM), most hits filed as inhibitors. 290,000 tested, 0.37% active
Target sequence (Q27686 whole entry, looked up): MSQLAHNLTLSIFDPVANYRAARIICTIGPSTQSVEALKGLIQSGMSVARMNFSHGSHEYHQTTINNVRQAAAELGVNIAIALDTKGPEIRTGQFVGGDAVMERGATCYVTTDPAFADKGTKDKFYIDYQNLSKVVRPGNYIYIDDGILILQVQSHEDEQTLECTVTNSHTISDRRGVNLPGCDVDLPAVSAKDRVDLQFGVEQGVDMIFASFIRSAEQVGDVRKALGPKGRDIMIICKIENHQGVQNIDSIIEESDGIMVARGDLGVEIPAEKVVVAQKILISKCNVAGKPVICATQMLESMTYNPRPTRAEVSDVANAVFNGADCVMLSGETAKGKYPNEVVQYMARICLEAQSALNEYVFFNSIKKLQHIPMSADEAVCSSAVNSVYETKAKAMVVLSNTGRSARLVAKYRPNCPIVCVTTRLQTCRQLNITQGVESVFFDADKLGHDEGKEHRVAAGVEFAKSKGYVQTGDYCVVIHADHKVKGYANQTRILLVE
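Pyruvate kinase activity monitored as ATP production (luciferase luminescence). Conditions: 0.1 nM enzyme, 0.5 mM PEP, 0.1 mM ADP, 1 h, RT; normalized against uninhibited and no-enzyme wells.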
Flu NS1 inh = influenza NS1 function inhibition validation; 1,400 tested, under 10 active; activity change, negative = inhibition, % at 32.9 µM; AID 492980; shares compounds with NS1 function inh; influenza NS1 function cell assay, 15-point titration; calls by dose curve
PR8 titer = influenza virus titer reduction, NS1 project; shares compounds with NS1 function inh; MDCK infected influenza A/PR/8/34, virus titer TCID50; active compounds read low; virus titer (log TCID50), log10 TCID50 at 5 µM; 95 tested, 30% active; call rule not given here
Numbers stand for hits; [ ] = dose if it differs, or a comment. Unless noted, calls follow the shape of the dose curve; as a rule, active = well fitted curve in the direction sought with a large enough effect; inconclusive = small, poorly fitted or top-dose-only effect, or another doubt; inactive = no such curve, though single readings can be large; an effect the other way counts as inactive or inconclusive.

For CN1C(=O)c2cccc(N(C)C)c2C1=O the results were RE007 growth inh inactive, Tb PYK inh inactive, AMA1 RON2 block inconclusive, NS1 function inh inactive and LmPK inhibitor inactive.
Screening COc1ccc(OC)c(-c2cc(C(F)(F)F)c3c(n2)sc2c(O)cc(=O)[nH]c23)c1 returned RE007 growth inh inactive, Tb PYK inh inactive, AMA1 RON2 block inactive, NS1 function inh inactive and LmPK inhibitor inactive.
`COc1ccccc1CNC(=O)CSc1ccc(-c2sc(-c3ccccc3)nc2C)nn1` gave Tb PYK inh inactive.
`CCOc1ccc(C2N(c3ccc(Cl)cc3)C(=O)C3CCCN32)cc1OC` (stereo unspecified) gave RE007 growth inh inactive, Tb PYK inh inactive, AMA1 RON2 block inactive, NS1 function inh 7.9µM, LmPK inhibitor inactive and Flu NS1 inh inactive.
CCCOc1ccc(/C(O)=C2/C(=O)C(=O)N(c3cc(C)on3)C2c2ccc(C(=O)OC)cc2)cc1 (stereo unspecified) was read as RE007 growth inh inactive, Tb PYK inh inactive, AMA1 RON2 block inactive, NS1 function inh 10µM, LmPK inhibitor inactive and Flu NS1 inh inactive.
`Cc1cc2cc(CNC(=S)Nc3ccc(OC(F)F)cc3)ccc2[nH]1` gave RE007 growth inh inactive, Tb PYK inh inactive, AMA1 RON2 block inactive, NS1 function inh inconclusive and LmPK inhibitor inactive.
`CCc1cccc(C)c1NC(=S)NCc1ccc2c(c1)cc(C)n2C` gave RE007 growth inh inactive, Tb PYK inh inactive, AMA1 RON2 block inactive, NS1 function inh 14µM, LmPK inhibitor inactive and Flu NS1 inh inactive.
CCCn1c(CCNc2nc(-c3ccc(Cl)c([N+](=O)[O-])c3)cs2)nc2cc(Cl)c(Cl)cc21 was read as RE007 growth inh inactive, Tb PYK inh inactive, AMA1 RON2 block inactive, NS1 function inh 8.9µM, LmPK inhibitor inactive, Flu NS1 inh inactive and PR8 titer inactive.
Cc1ccc(/C=C/C(=O)Oc2ccc(C#N)cc2)o1 was read as NS1 function inh inconclusive, LmPK inhibitor inactive, Flu NS1 inh inactive and PR8 titer 7.5.
O=[N+]([O-])c1ccc(N2CCN(S(=O)(=O)c3ccccc3[N+](=O)[O-])CC2)cc1NCc1cccnc1 was read as RE007 growth inh inactive, Tb PYK inh inactive, AMA1 RON2 block inactive, NS1 function inh 14.1µM, LmPK inhibitor inactive and Flu NS1 inh inactive.
`COC(=O)Cn1c(CN(C)Cc2ccccc2)nc2c1c(=O)n(C)c(=O)n2C` gave RE007 growth inh inactive, Tb PYK inh inactive, AMA1 RON2 block inactive, NS1 function inh inactive and LmPK inhibitor inactive.
For O=S(=O)(c1ccc2nc(-c3ccco3)c(-c3ccco3)nc2c1)N1CCOCC1 the results were RE007 growth inh inactive, Tb PYK inh 16µM, AMA1 RON2 block inactive, NS1 function inh 1µM, LmPK inhibitor inactive and Flu NS1 inh inactive.
For O=C(Cn1c(=O)nc(-c2ccccc2)c2ccccc21)NCc1ccccc1Cl the results were Tb PYK inh inactive.
O=C(COc1ccc2c(c1)oc(=O)c1ccccc12)NC(Cc1ccc(Cl)cc1)C(=O)O (stereo unspecified) was read as RE007 growth inh inactive, Tb PYK inh inactive, AMA1 RON2 block inactive, NS1 function inh 11µM, LmPK inhibitor inactive and Flu NS1 inh inactive.
`C[C@@H](NCCCc1cccc(C(F)(F)F)c1)c1cccc2ccccc12` gave Tb PYK inh inactive.
For N#C/C(=C(/O)CSc1nnc(Cc2cccs2)n1C1CCCCC1)c1nc2ccccc2[nH]1 the results were RE007 growth inh inactive, Tb PYK inh inconclusive, AMA1 RON2 block inactive, NS1 function inh 18µM, LmPK inhibitor inactive and Flu NS1 inh inactive.
For COc1ccccc1/C=C(\NC(=O)c1ccc(OC)c(OC)c1)C(=O)Nc1ccc([N+](=O)[O-])cc1 the results were RE007 growth inh inactive, Tb PYK inh inactive, AMA1 RON2 block inactive, NS1 function inh 13µM, LmPK inhibitor inactive and Flu NS1 inh inactive.
